Compounds with a hit are over-represented: about 21% of the library has one in this group of screens.
Pf growth 96h = P. falciparum growth inhibition at 96 hour, primary screen for plastid delayed-death inhibitors. 6.9% of 320,000 active. Potency, µM (titrated, usually from 28.7 µM), for inactives: at the top dose activity change, negative = inhibition, hits mostly inhibitors. AID 504834. P. falciparum luciferase reporter growth, 96 h; active = well fitted inhibition curve with a large enough effect; inconclusive = small, poorly fitted or top-dose-only effect, or another doubt; inactive = no such curve, though single readings can be large or run the other way; also: potency is read from the fitted curve at half-maximal effect; % is scaled to controls: 0 for no effect and ±100 for the full control effect
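Compounds incubated with erythrocytes infected by luciferase-expressing P. falciparum (2% hematocrit, 0.05% parasitemia final) for 96 hours, 37 C in 5% CO2. Growth inhibition scored as decreased luciferase luminescence.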
Shiga toxin inh = blocks Shiga toxin action in Vero cells; inhibition, % at 38.7 µM; Vero cells, Shiga toxin protein synthesis inhibition reporter; AID 2315; 9.2% of 290,000 active; in the data active = inhibition mostly above about 28%, no sharp cut-off; inactive = mostly below about 43%; also: 0% is about no effect
SARS PLP yeast = blocks SARS-CoV papain-like protease in a yeast assay | S. cerevisiae expressing SARS-CoV PLpro, growth rescue | Potency, µM (titrated, usually from 32.9 µM), for the others: at the top dose activity, positive = growth rescue, hits mostly activators | 0.19% of 330,000 active | AID 485353; also: potency is read from the fitted curve at half-maximal effect; 0% is about no effect; nearly all actives have a fitted effect of over 55% in size
CHX counter = affects cycloheximide protein synthesis inhibition readout, counter-screen; cell reporter, cycloheximide protein synthesis inhibition counterscreen; max response, %; 12% of 300,000 active; in the data active = max response mostly above about 13%, no sharp cut-off; inactive = mostly below about 14%; also: read at 38.3 µM for the half of the compounds with a filed dose; 0% is about no effect
Pf growth 48h = P. falciparum growth inhibition at 48 hours (one generation); Potency, µM (series often up to 28.7 µM), without a hit: at the highest dose activity change, negative = inhibition, hits mostly inhibitors; AID 504832; 5.9% of 310,000 active; P. falciparum luciferase growth in erythrocytes, 48 h; active = well fitted inhibition curve with a large enough effect; inconclusive = small, poorly fitted or top-dose-only effect, or another doubt; inactive = no such curve, though single readings can be large or run the other way; also: potency is read from the fitted curve at half-maximal effect; % is scaled to controls: 0 for no effect and ±100 for the full control effect
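A one-generation exposure of luciferase-tagged malaria parasites in RPMI 1640/Albumax erythrocyte culture, 37 C and 5% CO2. Inhibition is inferred from decreased luminescence after adding detection reagent.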
NS1 function inh = blocks influenza NS1 protein function | Potency, µM (highest dose often 46.1 µM), inactives show at the highest dose activity, positive = more growth | 0.4% of 270,000 active; also: potency is read from the fitted curve at half-maximal effect; actives are rising curves; nearly all actives have a fitted effect of over 50% in size
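OD600 was taken as the measure of yeast growth restored by compound in an NS1-expressing S. cerevisiae strain. Cells had been washed out of glucose medium and diluted 1:100 into galactose -URA medium, pH 6.0.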
The depositor's hits bear a star; u = inconclusive; x = not tested or not shown; [ ] = remark or other dose. Unless noted, calls follow the shape of the full dose curve.

SMILES | Pf growth 96h | Shiga toxin inh | SARS PLP yeast | CHX counter | Pf growth 48h | NS1 function inh
COc1ccc(N2C(=NC(=O)C3CCCCC3)SC3CS(=O)(=O)CC32)cc1OC (stereo not drawn) | 16% | -2 | 1% | -1 | 5% | -8%
CCCCOc1ccc(/C=N/NC(=O)c2csc(C)c2C)cc1 | x | 24 | -5% | 9 | u | 2%
CC(C)c1ccc(N2C(=O)C(Cl)=C(N3CCOCC3)C2=O)cc1 | 3% | -6 | 7% | -6 | -12% | 6%
COc1ccccc1NC(=O)N(CCN(C)C)Cc1cc2cc(C)ccc2[nH]c1=O | -18% | -17 | -4% | -6 | -5% | -3%
CCOc1ccc(-c2nnc(NC(=O)C3CCCC3)o2)cc1 | 68% | 42* | -3% | 35* | 57% | 7%
COc1ccc(C(=O)Cn2cnc3ccccc3c2=O)c(OC)c1 | u | -6 | 1% | 34 | 20% | 11%
O=C(O)c1cccc(N/N=C/c2cc(Br)cc(Br)c2O)c1 | u | 126* | -70% | 51* | 74% | -43%
O=C(O)c1ccc(/C=C2\SC(=S)N(Nc3ccccc3)C2=O)cc1 | u | 80* | -2% | 24* | -24% | 3%
CN(C)C(CNC(=O)CSc1nc2sc3c(c2c(=O)n1C)CCC3)c1ccccc1 (stereo not drawn) | u | x | 10% | x | u | x
CN(C)c1ccc(C(=O)OCC(=O)N2CCCCCC2)cc1 | 120% | 106* | 0% | 36* | 93% | x
Cc1cc(C)cc(NC(=O)Nc2ccc3c(c2)CCC3)c1 | 3% | -2 | 4% | -3 | -25% | 3%
CCN(CC)Cc1ccccc1CNC(=O)c1cccc(S(=O)(=O)Nc2ccc3c(c2)OCO3)c1 | u | x | 4% | x | 9.3µM* | x
CCCCNC(=O)c1ccc2c(c1)N(CC)C(=O)c1ccccc1S2(=O)=O | 1.5µM* | 4 | 0% | -3 | -20% | -15%
CC(=O)c1sc(Nc2nc3ccc(F)cc3s2)nc1C | u | 97* | -15% | 52* | -9% | -164%
CCCCn1c(N)c(N(CC(C)C)C(=O)C2=NN(c3cc(C)ccc3C)C(=O)CC2)c(=O)[nH]c1=O | -1% | x | -1% | x | 0% | x
CCn1c2ccccc2n2c(=O)c(=O)n(CC(=O)Nc3ccc(C(C)C)cc3)nc12 | 9% | 3 | 13% | 12 | 3% | 23%
Cc1c(S(=O)(=O)N2CCCCC2)c(=O)n(C)c(=O)n1C | -5% | x | -1% | x | 6% | x
Cn1c(CC(=O)Nc2ccc(Cl)c(Cl)c2)n[nH]c1=S | 0.074µM* | -19 | 1% | -2 | -3% | x
Cc1ccc(NC2CC(C)NC(=S)N2)cc1 (stereo not drawn) | 13% | -4 | 1% | -2 | 4% | 7%
N#Cc1c(/N=C\c2ccc(O)c([N+](=O)[O-])c2)sc2c1CCCC2 | 82% | 45 | -2% | 44* | 72% | 1%
CC(C)CCNC(=O)C1CCC(CNS(=O)(=O)c2ccc(Cl)cc2)CC1 (stereo not drawn) | 31% | -8 | 2% | 2 | 0% | -1%
CCOC(=O)N1CCN(c2ncnc3scc(-c4ccccc4)c23)CC1 | u | -9 | -1% | -5 | u | -34%
COc1ccc(CCNc2oc(-c3ccc(C)cc3)nc2C#N)cc1OC | -12% | 9 | -8% | 12 | -19% | -47%
Cc1cccc(NC(=O)Nc2ccc(C)c(C)c2)n1 | x | 54* | 2% | 24* | 179% | -10%
COc1ccc(/C=C/C(=O)c2cc3c(cc2N)OCO3)cc1 | u | 80* | -23% | 33* | 420% | x
SMILES | Pf growth 96h | Shiga toxin inh | SARS PLP yeast | CHX counter | Pf growth 48h | NS1 function inh
CCN1C(=O)C2(C(C(=O)c3cc4ccccc4o3)=C(O)C(=O)N2CCCN2CCOCC2)c2ccccc21 (stereo not drawn) | -18% | -2 | 3% | -2 | -20% | 2%
CC(C)OCCCNS(=O)(=O)c1ccc2ccccc2c1 | x | -7 | -18% | -3 | 6% | -13%
Cc1n[nH]c(=S)n1-c1ccc(Cl)cc1 | 5.9µM* | 19 | -1% | -2 | 10% | 5%
Cc1ccc(SCC(=O)OCC(=O)N2CCN(C(=O)c3ccco3)CC2)c(C)c1 | -3% | x | -2% | x | -1% | x
CCC(=O)Nc1cccc(NC(C)=O)c1 | 8% | -6 | -3% | -3 | x | 6%
CCC(Sc1nc(N)cc(N)n1)C(=O)O (stereo not drawn) | 3.3µM* | -13 | 2% | -4 | x | 11%
O=C(N/N=C/c1ccc(Cl)cc1Cl)c1cccc(N2CCCC2=O)c1 | -27% | 44 | 1% | 16* | u | 8%
CCNc1c(NCC)c(=O)c1=O | 3% | -13 | 0% | -3 | -1% | 6%
Cc1ccc(C(=O)N(C)c2nnc(-c3ccncc3)s2)cc1 | 0% | 58* | 1% | 15* | -9% | 1%
CCCCCOC(=O)Nc1nnc(CCCCC)s1 | x | -24 | -4% | -3 | 2% | -48%
CCN(CC(=O)Nc1ccc(NC(C)=O)cc1)C(=O)C1(c2ccccc2)CC1 | -14% | x | -2% | x | -22% | x
NS(=O)(=O)c1ccc(NNC(=O)c2ccccc2C(=O)O)cc1 | 10% | 89 | 1% | 29* | 6% | 0%
Cc1cccc(NC(=S)NC2CCCC2)n1 | -14% | 3 | 0% | -1 | -17% | -45%
Cn1ccnc1SCC(=O)Nc1cccc(C(F)(F)F)c1 | u | 41 | 1% | 20 | 36% | -9%
COc1ccc(NCC(O)Cn2c(C)c(C)c3ccccc32)cc1 (stereo not drawn) | 7.4µM* | -8 | 0% | 2 | u | 1%
CNC[C@@H]1Oc2ccc(NS(=O)(=O)c3ccc(OC)cc3)cc2CC(=O)N([C@H](C)CO)C[C@@H]1C | x | x | 2% | x | x | x
C/C(=N\OCc1ccc(C#N)cc1)c1cc2ccccc2o1 | 7% | 38 | -8% | -1 | 8% | -60%
Cc1c(Cl)c(C(=O)N2CCCc3ccccc32)nn1C | -1% | 47* | -7% | 16 | u | -36%
CCOC(=O)c1cc(C(=O)c2ccccc2O)cn2c(=O)c3c(C)c(C)sc3nc12 | 14% | -14 | -1% | -3 | 9% | 2%
CCc1cc2c(-c3ccccc3)cc(=O)oc2cc1OC(C)C(=O)NCC1CCC(C(=O)O)CC1 (stereo not drawn) | 9.3µM* | 17 | 3% | -1 | u | 8%
Cc1onc(-c2ccccc2)c1C(=O)OCC(=O)c1ccccc1 | x | -11 | -11% | -3 | -1% | -9%
CC(C)c1nc(N2CCN(C(=O)c3ccco3)CC2)c2c3c(sc2n1)CCCC3 | 15% | -3 | -31% | 0 | 10µM* | -70%
Cc1ccc(-c2cnc(C3CC3)o2)cc1S(=O)(=O)Nc1ccccc1 | 15µM* | -3 | -10% | -8 | u | -33%
